Results filed as inconclusive are left out. A number with no mark means an inactive call. Active and inactive are the calls of the source. Calls follow the shape of the dose curve; as a rule, active = well fitted cell-killing curve with a large enough effect; inconclusive = small, poorly fitted or top-dose-only effect, or effect the other way; inactive = flat fitted curve, though single readings scatter.
These molecules were tested on Tov-21-G (assay: Primary qHTS to identify gynecologic anti-cancer compounds using libraries of approved drugs and bioactive compounds (AID 1345084; also: nearly all actives have a fitted effect of over 55% in size)). Conditions: Gynecologic cancer cell panel viability, ATPlite luminescence, 48 h; series mostly up to 57.5 µM; activity change, negative = cytotoxicity: at the top concentration.
In short: (§1)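 Cells, 1,000 per well, were allowed to settle for 16 h at 37 C before compound addition. Five concentrations were tested for 48 h, and viability was read by ATPlite luminescence after 15 min at room temperature.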
% is scaled to controls: 0 for no effect and ±100 for the full control effect; potency is read from the fitted curve at half-maximal effect.

Row | SMILES | Potency | activity change, negative = cytotoxicity
1 | CCCCn1ccc(N2CCC(c3ccccc3)CC2)c(Cl)c1=O | 28.2 µM (active) | –
2 | O=C(NNc1ccccc1)c1ccncc1 | – | -0.337%
3 | COc1cc(O)c(C(=O)CCc2ccc(O)cc2)c(O[C@@H]2O[C@H](CO)[C@@H](O)[C@H](O)[C@H]2O)c1 | – | -1.34% [at 25.3 µM]
4 | COc1ccc(Cl)cc1[C@@]1(F)C(=O)Nc2cc(C(F)(F)F)ccc21 | – | -25.4%
5 | CN(CCCNC(=O)c1ccc2nc3c(c(Cl)c2c1)CCCC3)Cc1ccccc1 | – | -12.2%
6 | O=C(NCc1ccc(Oc2ccccc2)cc1)c1nc(-c2cc(Br)c(O)c(Br)c2)no1 | – | 10.6%
7 | CCN(CC)c1ccc(C(=C2C=CC(=[N+](CC)CC)C=C2)c2cc(S(=O)(=O)O)ccc2S(=O)(=O)[O-])cc1 | 25.1 µM (active) | –
8 | O=C(Nc1ccc(F)cc1)N1CCc2ccccc2C1c1ccc(C(F)(F)F)cc1 (stereo not drawn) | – | -15.5%
9 | CC(C)(C)c1ccc(-c2nc3ccccc3[nH]2)cc1 | 1.41 µM (active) | –
10 | CC1CCC2C(=CCC(O)C2(C)C)C1(C)Cc1c(O)cc(CO)c(C=O)c1O (stereo not drawn) | – | 0.893% [at 38.5 µM]
11 | CCN1CCN(Cc2ccc(-c3cc4c(NC(C)c5ccccc5)ncnc4[nH]3)cc2)CC1 (stereo not drawn) | 4.47 µM (active) | –
12 | CC(C)[C@@H](C)/C=C/[C@@H](C)[C@H]1CC[C@H]2C3=CC=C4C[C@@H](O)CC[C@]4(C)C3=CC[C@]12C | – | -3.66%
13 | OCC(Cc1ccccc1)Nc1nc(Oc2ccc3c(c2)CCC3)nc2c1ncn2Cc1ccc(-c2ccccc2)cc1 (stereo not drawn) | – | -15.1%
14 | O=C1c2c(O[C@@H]3O[C@H](CO)[C@@H](O)[C@H](O)[C@H]3O)cc(O)cc2OC1(O)Cc1ccc(O)cc1 (stereo partly drawn) | – | -3.03% [at 25.3 µM]
15 | CCCCn1c(-c2ccccc2)nc(-c2ccccc2)c1CN(Cc1ccc2c(c1)OCO2)Cc1ccc2c(c1)OCO2 | – | -2.55%
16 | Cc1ccc(C2(COC(=O)C(C)C)CO2)c(OC(=O)C(C)C)c1 (stereo not drawn) | – | -2.95% [at 38.5 µM]
17 | CCC(C)n1cc(C)c2c(C(=O)NCc3c(C)cc(C)[nH]c3=O)cc(-c3ccc(N4CCNCC4)nc3)cc21 (stereo not drawn) | – | 2.73%
18 | Cn1nccc1Nc1nccc(-c2ccn([C@H](CO)c3ccc(Cl)c(F)c3)c(=O)c2)n1 | – | -18.8%
19 | COc1cc2ncnc(Oc3cccc(NC(=O)Nc4cc(C(C)(C)C(F)(F)F)on4)c3)c2cc1OC | – | -22.7%
20 | CC1(C)CC[C@]2(C(=O)OC3OC(CO)C(O)C(O)C3O)CC[C@]3(C)C(=CCC4[C@@]5(C)CC[C@H](OC6OC(C(=O)O)C(O)C(O)C6O)C(CO)(CO)C5CC[C@]43C)[C@@H]2C1 (stereo partly drawn) | – | -29.8% [at 11.6 µM]
21 | O=C(NC(NC(=S)Nc1ccc(F)c([N+](=O)[O-])c1)C(Cl)(Cl)Cl)C(c1ccccc1)c1ccccc1 (stereo not drawn) | – | -0.397% [at 25.3 µM]
22 | Cc1ccc(C(=O)N2CCN(c3ccc([N+](=O)[O-])cc3)CC2)cc1Cl | – | 4.04%
23 | CC(=O)N1c2ccc(-c3ccc(C(=O)O)cc3)cc2C(Nc2ccc(Cl)cc2)CC1C (stereo not drawn) | 2.24 µM (active) | –
24 | C=C1/C(=C/C=C2\CCC[C@]3(C)[C@@H]([C@H](C)/C=C/C(=O)C4CC4)CC[C@@H]23)C[C@@H](O)C[C@@H]1O | – | -5.74%

What follows are molecules tested on Tov112D in the same assay as above. Conditions: Gynecologic cancer cell panel viability, ATPlite luminescence, 48 h; series mostly up to 57.5 µM; activity change, negative = cytotoxicity: at the top concentration.
In short: as §1

Row | SMILES | activity change, negative = cytotoxicity | Potency
25 | COc1ccccc1NC(=O)Nc1ccc2ccccc2c1 | -2.41% | –
26 | COc1cc(O)c(C(=O)CCc2ccc(O)cc2)c(O[C@@H]2O[C@H](CO)[C@@H](O)[C@H](O)[C@H]2O)c1 | -4.19% [at 25.3 µM] | –
27 | CN(CCCNC(=O)c1ccc2nc3c(c(Cl)c2c1)CCCC3)Cc1ccccc1 | 2.25% | –
28 | O=C(NCc1ccc(Oc2ccccc2)cc1)c1nc(-c2cc(Br)c(O)c(Br)c2)no1 | 2.08% | –
29 | O=C(Nc1ccc(F)cc1)N1CCc2ccccc2C1c1ccc(C(F)(F)F)cc1 (stereo not drawn) | -9.49% | –
30 | CC(C)(C)c1ccc(-c2nc3ccccc3[nH]2)cc1 | – | 3.98 µM (active)
31 | C=C(C)C(=O)OC1[C@@H]2C(=C)C(=O)O[C@@H]2C[C@@H](C)[C@@H]2C=CC(=O)[C@@]12C (stereo partly drawn) | -2.47% [at 38.5 µM] | –
32 | CC1CCC2C(=CCC(O)C2(C)C)C1(C)Cc1c(O)cc(CO)c(C=O)c1O (stereo not drawn) | -12.3% [at 38.5 µM] | –
33 | CC1(C)CC23[C@@H]4CC(=O)[C@@H]2COC(=O)[C@@H]3CC[C@H]41 | 7.07% | –
34 | Cn1cnc(-c2nccc3c(=O)[nH]c(OCCCC(F)(F)F)nc23)c1 | -19.6% | –
35 | CC(C)[C@@H](C)/C=C/[C@@H](C)[C@H]1CC[C@H]2C3=CC=C4C[C@@H](O)CC[C@]4(C)C3=CC[C@]12C | 4.28% | –
36 | OCC(Cc1ccccc1)Nc1nc(Oc2ccc3c(c2)CCC3)nc2c1ncn2Cc1ccc(-c2ccccc2)cc1 (stereo not drawn) | -16.8% | –
37 | Cc1[nH]c(/C=C2\C(=O)Nc3ccc(F)cc32)c(C)c1C(=O)NC[C@H](O)CN1CCOCC1 | -5.25% | –
38 | CCCCn1c(-c2ccccc2)nc(-c2ccccc2)c1CN(Cc1ccc2c(c1)OCO2)Cc1ccc2c(c1)OCO2 | 8.07% | –
39 | Cc1ccc(C2(COC(=O)C(C)C)CO2)c(OC(=O)C(C)C)c1 (stereo not drawn) | -2.41% [at 38.5 µM] | –
40 | CCC(C)n1cc(C)c2c(C(=O)NCc3c(C)cc(C)[nH]c3=O)cc(-c3ccc(N4CCNCC4)nc3)cc21 (stereo not drawn) | 13.3% | –
41 | Cn1nccc1Nc1nccc(-c2ccn([C@H](CO)c3ccc(Cl)c(F)c3)c(=O)c2)n1 | 3.02% | –
42 | COc1cc2ncnc(Oc3cccc(NC(=O)Nc4cc(C(C)(C)C(F)(F)F)on4)c3)c2cc1OC | -0.554% | –
43 | CC1(C)CC[C@]2(C(=O)OC3OC(CO)C(O)C(O)C3O)CC[C@]3(C)C(=CCC4[C@@]5(C)CC[C@H](OC6OC(C(=O)O)C(O)C(O)C6O)C(CO)(CO)C5CC[C@]43C)[C@@H]2C1 (stereo partly drawn) | -7.53% [at 11.6 µM] | –
44 | Nc1ncnc2c1ncn2[C@@H]1O[C@H](CO)C[C@H]1O | -18.7% | –
45 | O=[N+]([O-])c1ccc(-[n+]2nc(-c3ccccc3)nn2-c2ccc(I)cc2)cc1 | -0.785% | –
46 | O=C(NC(NC(=S)Nc1ccc(F)c([N+](=O)[O-])c1)C(Cl)(Cl)Cl)C(c1ccccc1)c1ccccc1 (stereo not drawn) | -2.14% [at 25.3 µM] | –
47 | Cc1ccc(C(=O)N2CCN(c3ccc([N+](=O)[O-])cc3)CC2)cc1Cl | 3.29% | –
48 | C=C1/C(=C/C=C2\CCC[C@]3(C)[C@@H]([C@H](C)/C=C/C(=O)C4CC4)CC[C@@H]23)C[C@@H](O)C[C@@H]1O | -2.62% | –

— PubChem BioAssay (NCATS)
